Measurements from PubChem BioAssay (NCI).
Compounds without any hit were thinned out: in the full panel of roughly 83,000, 20% have a hit.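 Cell lines were cultured in 96-well plates, exposed to a single compound concentration, and assessed for percent growth 48 hours later.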 Calls of active or inactive are those of the source. The calls were made as follows: active = growth percent below 10; inactive = the rest.

Tests used:
Experiment in all cases: NCI-60 one-dose screen, 48 h (100 = growth as untreated, 0 = no growth, -100 = all killed)
Details in all cases: 10 µM unless noted
[1] = system: DU-145 prostate
[2] = system: K-562 leukemia
[3] = system: MALME-3M melanoma
[4] = system: MDA-MB-231 breast
[5] = system: RXF 393 renal
[6] = system: SF-268 CNS
[7] = system: SF-295 CNS
[8] = system: SF-539 CNS
[9] = system: UACC-257 melanoma
[10] = system: M14 melanoma
[11] = system: HCT-15 colon
[12] = system: HT29 colon
[13] = system: SNB-75 CNS
[14] = system: SNB-19 CNS
[15] = system: U251 CNS
[16] = system: PC-3 prostate
[17] = system: SK-MEL-5 melanoma
[18] = system: UACC-62 melanoma
[19] = system: LOX IMVI melanoma
[20] = system: SK-MEL-28 melanoma

Measured: growth

COc1ccc([C@H]2C(=O)N(c3cc(OC)c(OC)c(OC)c3)[C@@H]2c2ccc(OC)c(O)c2)cc1
inactive: [1] 16.7% | [3] 67.8% | [4] 17.5% | [6] 29.1% | [7] 18.5% | [9] 58.1% | [13] 40.2% | [14] 28.3% | [15] 15.7% | [16] 20.9% | [18] 33.1% | [19] 13.1% | [20] 63.7%
active: [2] 9.93% | [5] 6.67% | [8] -1.89% | [10] 4.54% | [11] 9.51% | [12] -3.08% | [17] -23%

CCN1CCN(c2ccc(NC(=O)Nc3ccc4c(ccn4-c4ccnc(C(=O)NC)c4)c3)cc2C(F)(F)F)CC1
inactive: [1] 86% | [4] 58.1% | [6] 83.9% | [9] 96.7% | [10] 17.9% | [13] 43.7% | [14] 81% | [15] 44.7% | [16] 52.6% | [17] 67.4% | [18] 92.8%
active: [2] -9.49% | [3] -65.2% | [5] -30.7% | [7] -47.1% | [8] -55.3% | [11] 9.57% | [12] -44.5% | [19] -87.7% | [20] -81%

CC1CCN(CC(=O)Nn2c(COc3ccccc3)nc3ccccc3c2=O)CC1
inactive: [1] 101% | [2] 32.2% | [3] 79.5% | [4] 78.4% | [5] 94.2% | [6] 99.4% | [7] 96.9% | [8] 88.6% | [9] 95.4% | [10] 78.9% | [11] 56% | [12] 73.1% | [13] 72.6% | [14] 86.4% | [15] 81.4% | [16] 94.3% | [17] 82.9% | [18] 69.3% | [19] 85.3% | [20] 92.8%

Cc1ccc(OCc2occc2C(=O)N2CCOCC2)cc1
inactive: [1] 103% | [2] 98.9% | [3] 102% | [4] 109% | [5] 99.8% | [6] 97.5% | [7] 96.3% | [8] 100% | [9] 116% | [10] 99.3% | [11] 100% | [12] 108% | [13] 81.8% | [14] 99.8% | [15] 103% | [16] 107% | [17] 100% | [18] 97.9% | [19] 108% | [20] 110%

Nc1ncc(-c2ccc3ncnc(NCc4ccccc4)c3c2)cn1
inactive: [1] 23.7% | [2] 67.6% | [3] 38% | [4] 39.8% | [6] 44.8% | [7] 47.4% | [8] 44.3% | [9] 85.1% | [10] 65.6% | [11] 42.8% | [12] 55.3% | [13] 41.2% | [14] 52% | [15] 64.1% | [16] 34.7% | [17] 48.6% | [18] 44.8% | [19] 38.6% | [20] 57.6%
active: [5] 8.82%

Cc1ccc(N2CCN(C3=C(Cl)C(=O)c4ncccc4C3=O)CC2)cc1
inactive: [1] 51.7% | [3] 52.8% | [4] 24.5% | [5] 12.5% | [6] 80.2% | [7] 97.5% | [8] 86.6% | [9] 29.6% | [10] 70.3% | [11] 21% | [12] 106% | [13] 99.1% | [14] 70.3% | [15] 72.4% | [16] 63.3% | [17] 90.4% | [18] 29.2% | [20] 80.9%
active: [2] 6.28% | [19] -32.6%

COc1cc(-c2nc(-c3ccccc3)[nH]c2-c2ccnc(NCCCNS(=O)(=O)c3cccc(F)c3)n2)ccc1F
inactive: [1] 87.1% | [2] 63.6% | [3] 95.6% | [4] 94.3% | [5] 92.2% | [6] 89.1% | [7] 102% | [8] 98.6% | [9] 115% | [10] 93.3% | [11] 72.7% | [12] 83.2% | [13] 112% | [14] 107% | [15] 95.9% | [16] 62.9% | [17] 92% | [18] 99.8% | [19] 86.2% | [20] 100%

O=C(CCCCCCN1CC(=O)N2[C@@H](c3ccc(Cl)s3)c3[nH]c4ccccc4c3C[C@H]2C1=O)NO
active: [19] -62.7%
inactive: [1] 57.9% | [2] 27.5% | [3] 21.9% | [4] 43.8% | [5] 37.7% | [6] 81.6% | [7] 37.1% | [8] 40.9% | [9] 53.4% | [10] 51.8% | [11] 77.1% | [12] 38.9% | [13] 22.5% | [14] 52.2% | [15] 50.3% | [16] 47.4% | [17] 19.7% | [18] 21.9% | [20] 37.2%

O=C(CCl)Nc1ccc(NC(=O)c2cc(Cl)ccc2O)c(Cl)c1
inactive: [1] 95.2% | [2] 32.8% | [3] 81.8% | [4] 87.6% | [5] 87.4% | [6] 85% | [7] 83.6% | [8] 73.1% | [9] 89.9% | [10] 76.6% | [11] 25.9% | [12] 64.6% | [13] 77.1% | [14] 80% | [15] 42.8% | [16] 87.1% | [17] 57.8% | [18] 56.4% | [20] 88.5%
active: [19] -88.1%

O=C(/C=C/c1ccc(Cl)c(Cl)c1)Nc1ncc(Cc2ccc(Cl)c(Cl)c2)s1
active: [7] 7.58% | [10] -27.4%
inactive: [1] 49.5% | [2] 15.3% | [3] 79.8% | [4] 97.1% | [5] 104% | [6] 61.4% | [8] 60.5% | [9] 40.9% | [11] 29% | [12] 36.2% | [13] 95.5% | [14] 74% | [15] 58.2% | [16] 45.3% | [17] 51.4% | [18] 10.3% | [19] 23.3% | [20] 48.5%

COc1ccc(C2CC(c3cccc(OCCCCOc4cccc(C5=NN(C(C)=O)C(c6ccc(OC)cc6)C5)c4)c3)=NN2C(C)=O)cc1 (stereo not given)
inactive: [1] 81.6% | [2] 37% | [3] 105% | [4] 77.3% | [5] 95.2% | [6] 74.8% | [7] 44.3% | [8] 81.5% | [9] 46.8% | [10] 85.3% | [11] 75% | [12] 89.3% | [13] 75.4% | [14] 64.5% | [15] 81.9% | [16] 48.4% | [17] 11.8% | [18] 57.1% | [19] 62.2% | [20] 97.2%

Cc1ccc(-c2nc(SCC(=O)c3ccccc3)nc(Nc3ccc(S(N)(=O)=O)cc3)c2C#N)cc1
inactive: [1] 60.7% | [2] 70.1% | [3] 33.6% | [4] 33% | [5] 51.7% | [6] 76.7% | [7] 36.7% | [8] 18.3% | [9] 97.4% | [10] 36.7% | [11] 72.1% | [12] 92.3% | [13] 80% | [14] 77.3% | [15] 47.4% | [16] 92.6% | [17] 75.5% | [18] 80.3% | [19] 15.4% | [20] 81.1%

CC1(C)CC[C@]23CC[C@]4(C)[C@H](CC[C@@H]5[C@@]6(C)CC[C@H](NCO)C(C)(C)[C@@H]6CC[C@]54C)[C@H]2[C@H]1OC3
active: [2] 4.93% | [11] -13.5% | [15] 1.32% | [19] -89.9%
inactive: [1] 14.8% | [3] 93.5% | [4] 19.7% | [5] 56.3% | [6] 77% | [7] 59.6% | [8] 69% | [9] 103% | [10] 35.9% | [12] 17.9% | [13] 86.5% | [14] 36.9% | [16] 75% | [17] 97.7% | [18] 99.6% | [20] 89.5%

N#Cc1c(-c2cccs2)cc(-c2cnccn2)nc1SCC(=O)N/N=C/c1ccncc1
inactive: [1] 112% | [2] 96.1% | [3] 120% | [4] 102% | [5] 105% | [6] 106% | [7] 99.4% | [8] 97.6% | [9] 107% | [10] 110% | [11] 106% | [12] 109% | [13] 99.3% | [14] 101% | [15] 105% | [16] 96.4% | [17] 101% | [18] 91.4% | [19] 101% | [20] 112%

NC(N)=NS(=O)(=O)c1ccc(N=Nc2c(N)nn(-c3ccc([N+](=O)[O-])cc3[N+](=O)[O-])c2N)cc1
inactive: [1] 107% | [2] 87.4% | [3] 106% | [4] 102% | [5] 89% | [6] 100% | [7] 108% | [8] 95% | [9] 103% | [10] 102% | [11] 99.9% | [12] 105% | [13] 94.7% | [14] 99.8% | [15] 99.9% | [16] 92.8% | [17] 99% | [18] 95.2% | [19] 97.2% | [20] 109%
